In PubChem BioAssay (NCI):
Where “and” joins values, the source holds several entries; their conditions need not be identical. Equal values may be shown once. This is part of a sample that, as a whole, favours compounds with a hit. Of some 83,000 tested, about 20% had one in any assay.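 Percent growth is the endpoint: 0 to 100 indicates growth inhibition (40 means 60% inhibition), 0 means no net growth, and negative values indicate cell death.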 Calls of active or inactive are those of the source.

The compounds below were run on IGROV1 ovarian (assay: NCI-60 one-dose screen, 48 h (100 = growth as untreated, 0 = no growth, -100 = all killed)). Conditions: 10 µM unless noted.
Experimental: Growth inhibition of the IGROV1 human tumor cell line is measured as a screen for anti-cancer activity. Cells are grown in 96 well plates and exposed to the test compound for 48 hours. Compounds are tested at a single concentration, which is 10^-5 M for most compounds. The reported endpoint is percent growth (GI% or GIPRCNT), where numbers from 0 - 100% represent growth inhibition, and numbers from -100% - 0 represent cell death. For example, a value of 40 represents 60% growth inhibition. A value of 0 means no net growth occurred over the course of the experiment. A value of -40 indicates 40% of cells at the beginning of the experiment died by the end of the experiment. A value of -100 means all cells are dead at the end of the experiment.
NCI-60 Human Tumor Cell Lines Screen was performed using the standard one-dose NCI protocol, which is described in more detail at https://dtp.cancer.gov/discovery_development/nci-60/default.htm.
Compounds with GIPRCNT values below 10 were considered active. Activity score was based on GIPRCNT using the following formula: […]
Score is 0 for GIPRCNT values of 100 or above, 50 for GIPRCNT values of 0, and 100 for GIPRCNT values of -100.
With CC(C)(O)C(=O)O the growth was 101% (inactive). With Cc1cc(-c2ccc(N=Nc3ccc4c(S(=O)(=O)O)cc(S(=O)(=O)O)c(N)c4c3O)c(C)c2)ccc1N=Nc1ccc2c(S(=O)(=O)O)cc(S(=O)(=O)O)c(N)c2c1O the growth was 78.5% (inactive). In the case of CC(C)NC(=O)N/C=C(\C#N)C(N)=O, the growth is reported as 102% (inactive). With c1ccc(CNCCNCc2ccccc2)cc1 the growth was 120% (inactive). For CCOC(=O)c1c(C)cc(=O)oc1C, the growth was 99.2% (inactive). In the case of O=c1n(CC2CO2)c(=O)n(CC2CO2)c(=O)n1CC1CO1 (stereo not given), the growth is reported as 52.3% (inactive). CCCCCCCCCCNC(=O)CI was tested, and the growth was -67.4% (active). For O=C(Cc1ccccc1)c1ccc(O)c(Cl)c1, the growth was 60.4% (inactive). In the case of O=C1OC(c2ccccc2)=N/C1=C\c1ccccc1, the growth is reported as 99.1% (inactive). With NC1CCC(C(=O)O)CC1 (stereo not given) the growth was 115% (inactive) and 111% (inactive). In the case of CC(=O)OCC1OC(OC(C)=O)C(OC(C)=O)C(OC(C)=O)C1OC(C)=O (stereo not given), the growth is reported as 108% (inactive) and 105% (inactive). CC(=O)NCC(=O)c1ccc([N+](=O)[O-])cc1 was tested, and the growth was 107% (inactive). In the case of O=C(/C=C/c1ccccc1)c1ccccc1, the growth is reported as 84.7% (inactive). Cn1cnc([N+](=O)[O-])c1Sc1ncn[nH]1 was tested, and the growth was 105% (inactive). With NN1CCOC(c2ccccc2)C1 (stereo not given) the growth was 122% (inactive). With Cc1cc2ccccc2cn1 the growth was 144% (inactive). For COc1ccc(N/C=C/C2=[N+](C)c3ccccc3C2(C)C)c(OC)c1, the growth was 106% (inactive). Oc1ccc(Cc2ccccc2Cl)c(O)c1 was tested, and the growth was 94.7% (inactive). O=c1[nH]cnc2c1ncn2C1OC(CO)C(O)C1O (stereo not given) was tested, and the growth was 118% (inactive) and 133% (inactive) and 64.6% (inactive). With C#CCOC(=O)Nc1ccccc1 the growth was 109% (inactive). In the case of O=C1C=C(Nc2ccccc2)c2ccccc2C1=O, the growth is reported as 65.5% (inactive) and 85.3% (inactive). With CC1CCC(C(C)C)C(NNC(N)=O)C1 (stereo not given) the growth was 110% (inactive). With O=C1CSC2=NCCN12 the growth was 106% (inactive) and 101% (inactive). With CCCCCCCCCCCCCCCCC(C(=O)O)C(O)(CC(=O)O)C(=O)O (stereo not given) the growth was 109% (inactive) and -21.4% (active). For COc1cc(C(O)C2C(=O)OCC2C2(c3ccc4c(c3)OCO4)SCCCS2)cc(OC)c1OC (stereo not given), the growth was 94.5% (inactive). For O=[N+]([O-])c1cccc(SSc2cccc([N+](=O)[O-])c2)c1, the growth was 109% (inactive). Nc1cc(N)c(N)cc1N was tested, and the growth was 47.6% (inactive). For CC1CCC2(C(=O)O)CCC3(C)C(=CCC4C5(C)CCC(O)C(C)(C)C5CCC43C)C2C1C (stereo not given), the growth was 96.7% (inactive) and 105% (inactive). In the case of CN(C)c1ccc(/C=C\C(=O)c2ccccc2)cc1, the growth is reported as 80.5% (inactive) and 91.3% (inactive) and 80.3% (inactive). CCCCNc1ccc(Nc2ccccc2)cc1 was tested, and the growth was 58.7% (inactive). For O=C(CO)C(O)C(O)C(O)C(O)CO (stereo not given), the growth was 106% (inactive) and 109% (inactive). N#CC(C#N)N=Nc1ccc(Cl)cc1 was tested, and the growth was 69.4% (inactive). In the case of CC[C@H](CC[C@@H](C)[C@H]1CC[C@H]2[C@@H]3CC=C4C[C@@H](O)CC[C@]4(C)[C@H]3CC[C@]12C)C(C)C, the growth is reported as 111% (inactive). In the case of OC1COC(OCc2ccccc2)C(O)C1O (stereo not given), the growth is reported as 92.4% (inactive). In the case of O=C1c2c(O)ccc(O)c2C(=O)c2c(NCCNCCO)ccc(NCCNCCO)c21, the growth is reported as -10.4% (active) and -56.7% (active). With CC1CCC2(OC1)OC1CC3C4CC=C5CC(O)CCC5(C)C4CCC3(C)C1C2C (stereo not given) the growth was 67.5% (inactive). For O=CN1CCCCC1, the growth was 124% (inactive). For Cl, the growth was 120% (inactive). With O=C(O)/C=C\C(=O)Nc1cccc2ccccc12 the growth was 74.9% (inactive) and 129% (inactive). In the case of c1ccc2c(c1)OC1OC2Oc2ccccc21, the growth is reported as 97% (inactive).
